Measured values from PubChem BioAssay AID2113 (National Center for Advancing Translational Sciences (NCATS), 2009).
Records with an inconclusive call do not appear. Calls of active or inactive are those of the source. Calls follow the shape of the dose curve; as a rule, active = well fitted curve in either direction with a large enough effect; inconclusive = small, poorly fitted or top-dose-only effect; inactive = no such curve, though single readings can be large or run the other way.

target: Lysosomal alpha-glucosidase (Homo sapiens) (UniProt P10253); experiment: Confirmation of Inhibitors and Activators of Human alpha-Glucosidase From Spleen Homogenate; details: alpha-glucosidase enzyme activity; series mostly up to 60.5 µM; activity change, both directions: at the top concentration;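 as to Potency: fluorescence of 4-methylumbelliferone released from a fluorogenic glucopyranoside substrate at pH 5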; as to activity change, both directions: 0% is about no effect
Outline: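 Compounds titrated against spleen-homogenate alpha-glucosidase, pH 5.0, 1 mM 4-MU-glucoside substrate, 37 C for 40 min. Fluorescence after pH 10 stop, normalised to no-enzyme and enzyme controls; Hill-equation AC50.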
Potency is read from the fitted curve at half-maximal effect.

Row | Structure (SMILES) | activity change, both directions | Potency
1 | Cc1ccc(-c2nc(-c3cc4ccccc4oc3=O)sc2C)cc1 | 5.61% (inactive) | –
2 | Cc1c(OCC(F)(F)F)ccnc1CS(=O)c1nc2ccccc2[nH]1 (stereo not given) | -4.12% [at 286 µM] (inactive) | –
3 | O=S(=O)(c1ccc(Cl)cc1)N1CCN(c2nc(Nc3cc(Cl)ccc3O)nc3ccccc23)CC1 | -2.43% [at 31.5 µM] (inactive) | –
4 | CC1CCc2nc(-c3cc4ccc(O)cc4oc3=O)sc2C1 (stereo not given) | 17.6% (inactive) | –
5 | COc1ccc(/C=C/c2nnc(NC(=O)COc3ccc(Cl)cc3)s2)cc1 | -1.2% (inactive) | –
6 | O=C(Nc1nnc(-c2cccc(F)c2)s1)Nc1ccccc1F | 8.27% (inactive) | –
7 | O=S(=O)(c1ccccc1F)N1CCOCC1 | -1.74% (inactive) | –
8 | O=C(CSc1ccccc1)Nc1nnc(/C=C/c2ccccc2)s1 | 14% (inactive) | –
9 | CC(=O)c1ccc(N2CCN(S(=O)(=O)c3ccc4c(c3)CCCC(=O)N4)CC2)cc1 | -0.329% (inactive) | –
10 | CC(=O)c1ccc(N2CCN(S(=O)(=O)c3ccc4c(c3)CCCN4C(C)=O)CC2)cc1 | 1.99% (inactive) | –
11 | O=c1[nH]cc(C#Cc2ccccc2)c2ncncc12 | -10.9% (inactive) | –
12 | CC(C)(C)OC(=O)NCCCC[C@H](NC(=O)c1[nH]cnc1C(=O)Nc1ccc(CNC(=O)OC(C)(C)C)cc1)C(=O)OC(C)(C)C | -7.24% (inactive) | –
13 | COc1ccc(CCN2CNc3c(c(=O)n(C)c(=O)n3C)C2)cc1OC | 0.232% [at 31.5 µM] (inactive) | –
14 | O=S(=O)(c1ccc(Cl)cc1)N1CCN(c2nc(-c3cccs3)nc3ccccc23)CC1 | -2.9% (inactive) | –
15 | CCOC(=O)CCc1cccc2c1CCC2=O | 0.796% [at 31.5 µM] (inactive) | –
16 | CC1(C)CC(=O)c2cc(C(=O)NC3CCSC3=O)c(=O)n(-c3ccccc3)c2C1 (stereo not given) | 0.378% [at 31.5 µM] (inactive) | –
17 | COc1cc(=O)[nH]c(=O)n1CC(=O)c1ccccc1 | 1.27% [at 31.5 µM] (inactive) | –
18 | COC(=O)c1ccc(C(=O)OC)c(NC(=S)N2CCOCC2)c1 | 7.39% [at 31.5 µM] (inactive) | –

Row | Structure (SMILES) | activity change, both directions | Potency
19 | CNC(=S)/N=C(\Nc1ccc(C)cc1)c1ccccc1 | 3.12% [at 31.5 µM] (inactive) | –
20 | Cc1ccc(N/N=C2\CCS(=O)(=O)c3sccc32)cc1 | 1.95% (inactive) | –
21 | COC(=O)c1ccc(S(=O)(=O)N2CCOCC2)cc1 | -1.83% (inactive) | –
22 | COc1ccc2nc3c(cc2c1)Cn1c-3nc2ccccc2c1=O | 15.6% (inactive) | –
23 | CC(=O)c1cccc(S(=O)(=O)N2CCOCC2)c1 | -0.557% (inactive) | –
24 | CC(=O)Nc1ccc(S(=O)(=O)/N=C2/NC(=O)/C(=C\c3ccco3)S2)cc1 | 1.22% [at 31.5 µM] (inactive) | –
25 | CC1CCc2nc(-c3cc4c(ccc5ccccc54)oc3=O)sc2C1 (stereo not given) | 3.9% (inactive) | –
26 | O=c1oc2ccc(Cl)cc2cc1-c1nc2c(s1)CCCC2 | 15.9% (inactive) | –
27 | O=C1c2cc(S(=O)(=O)N3CCOCC3)ccc2-c2ccc(S(=O)(=O)N3CCOCC3)cc21 | -16.8% (inactive) | –
28 | CCCN1CNc2c(c(=O)[nH]c(=S)n2CCc2ccc(Cl)cc2Cl)C1 | – | 22.4 µM (active)
29 | CCCN1CNc2c(c(=O)[nH]c(=S)n2CCc2cccc(C)c2C)C1 | – | 12.6 µM (active)
30 | COC(=O)CSc1ccc(C#N)c(SCC(=O)OC)c1 | 4.51% [at 31.5 µM] (inactive) | –
31 | O=S(=O)(c1ccc2c(c1)C(=NNc1ccccc1)c1cc(S(=O)(=O)N3CCOCC3)ccc1-2)N1CCOCC1 | -3.62% (inactive) | –
32 | C[C@H]1OC(OC2C(O)[C@@H](O)C(OC3C(O)[C@@H](O)C(O)O[C@@H]3CO)O[C@@H]2CO)[C@H](O)C(O)C1N[C@H]1C=C(CO)[C@@H](O)[C@H](O)C1O (stereo not given in full) | -89.9% [at 286 µM] (inactive) | –
33 | C/C=C1\COC(C(=O)NCCN2CCOCC2)(C(F)(F)F)C=C1C=C1CCCCC1 (stereo not given) | -1.87% (inactive) | –
34 | COc1ccc(CCn2c3c(c(=O)[nH]c2=S)CN(CC(C)C)CN3)cc1OC | – | 14.1 µM (active)
35 | c1csc(-c2nc(NCC3CCCO3)c3ccccc3n2)c1 (stereo not given) | 2.62% [at 31.5 µM] (inactive) | –
